CBX7 AlphaScr: blocks human CBX7 binding to H3K27me3 peptide; O95931; AlphaScreen His6-CBX7 / biotin-H3K27me3 peptide binding; active compounds read low; normalised signal (fraction of DMSO) (concentration not given with the values); hit rate 1.1% among 66,000; in the data active = normalised signal below about 0.5
Target sequence (O95931 whole entry, looked up): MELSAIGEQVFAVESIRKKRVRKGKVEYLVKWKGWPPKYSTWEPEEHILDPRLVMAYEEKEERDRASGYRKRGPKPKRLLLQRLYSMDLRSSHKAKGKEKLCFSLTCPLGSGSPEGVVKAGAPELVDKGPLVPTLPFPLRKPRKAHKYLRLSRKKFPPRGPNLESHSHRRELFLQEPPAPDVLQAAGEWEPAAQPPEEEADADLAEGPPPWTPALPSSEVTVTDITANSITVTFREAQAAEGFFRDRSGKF
An asterisk follows results filed as active; ! = not confirmed by another sample. Only a selection was taken, and hits are over-represented in it overall.

How did Oc1ccc(-c2nc(-c3ccccc3)c(-c3ccccc3)[nH]2)cc1 do in these assays?
CBX7 AlphaScr: 0.42*!

How did COc1cccc(-c2nn(C)c3sc(C(=O)N4CCN(c5cccc(Cl)c5)CC4)cc23)c1 do in these assays?
CBX7 AlphaScr: 0.87

What do the screens show for `CCC(=O)N1CCc2cc(S(=O)(=O)Nc3ccc(OC)cc3)ccc21`?
CBX7 AlphaScr: 1.1

How did COc1cccc(-c2nc(-c3cccs3)c(-c3cccs3)[nH]2)c1 do in these assays?
CBX7 AlphaScr: 0.92

Results for CCCCN(CC)S(=O)(=O)c1ccc2[nH]c(=O)cc(C(=O)NCCCN3CCC(C)CC3)c2c1 ?
CBX7 AlphaScr: 0.96

What do the screens show for `CC1CCCCC1NC(=O)C(C)C1Sc2ccccc2NC1=O` (stereo not given)?
CBX7 AlphaScr: 1

What do the screens show for `O=C(C1CCCN(Cc2ccncc2)C1)N1CCCCC1` (stereo not given)?
CBX7 AlphaScr: 0.75

Results for Cc1cc(C)cc(NS(=O)(=O)c2ccc3[nH]cc(C(=O)N4CCN(C)CC4)c(=O)c3c2)c1 ?
CBX7 AlphaScr: 0.88

Results for Cc1ccc(-c2nc(CS(=O)(=O)CC(=O)Nc3cccc(C)c3C)c(C)o2)cc1 ?
CBX7 AlphaScr: 0.98

How did CCCCNC(=O)c1ccc2nc(-c3ccco3)c(-c3ccco3)nc2c1 do in these assays?
CBX7 AlphaScr: 0.75

What do the screens show for `COc1ccccc1-n1c(-c2ccc(C)cc2)cc2c1CC(C)(C)CC2=O`?
CBX7 AlphaScr: 0.32*

Results for O=[N+]([O-])c1ccc(-c2nc(-c3cccnc3)no2)cc1 ?
CBX7 AlphaScr: 0.89

How did CCC(=O)N1CCc2cc(S(=O)(=O)N3CCCCC3)ccc21 do in these assays?
CBX7 AlphaScr: 1.1

Results for O=C(CCOc1ccccc1)Nc1nc(-c2ccc(Cl)cc2)cs1 ?
CBX7 AlphaScr: 1

How did Cc1c(C(=O)NCc2ccccc2Cl)oc2ccc(S(=O)(=O)N3CCC(C)CC3)cc12 do in these assays?
CBX7 AlphaScr: 0.99

How did CCOC(=O)c1c(NC(=O)c2cccs2)sc(C(=O)Nc2ccccc2)c1C do in these assays?
CBX7 AlphaScr: 1.1

What do the screens show for `O=C(CS(=O)(=O)c1nc(-c2ccccc2)cn1-c1ccc(Cl)cc1)Nc1ccccc1`?
CBX7 AlphaScr: 0.86

Results for CCOC(=O)C1CCCN(C(=O)CCC(=O)Nc2ccc3nc(N4CCC(C)CC4)cc(C)c3c2)C1 (stereo not given) ?
CBX7 AlphaScr: 1

How did Cc1ccccc1Nc1c(-c2ccc(N(C)C)cc2)nc2cccc(C)n12 do in these assays?
CBX7 AlphaScr: 0.46*

Results for COc1ccc(C(=O)NCCc2cc3cc(C)c(C)cc3[nH]c2=O)cc1OC ?
CBX7 AlphaScr: 1

What do the screens show for `CC(NC(=O)C1CCN(S(=O)(=O)c2cccc3cccnc23)CC1)c1ccccc1` (stereo not given)?
CBX7 AlphaScr: 1

What do the screens show for `CCCCN(C)S(=O)(=O)c1ccc(C(=O)Nc2ccc3sc(C)nc3c2)cc1`?
CBX7 AlphaScr: 1.1

Results for O=C(Nc1ccc2oc(-c3ccccc3Cl)nc2c1)c1ccc(F)cc1 ?
CBX7 AlphaScr: 1

Results for COc1ccc(CN(C)CCc2ccccn2)cc1OC ?
CBX7 AlphaScr: 0.47*

What do the screens show for `CC(O)Cc1nsc(NC(=O)c2ccccc2Cl)n1` (stereo not given)?
CBX7 AlphaScr: 1.1

How did Cc1ccc(-c2nnc(Nc3ccc(Cl)c(Cl)c3)c3ccccc23)cc1S(N)(=O)=O do in these assays?
CBX7 AlphaScr: 0.99

What do the screens show for `Cc1nc(NC(N)=NS(=O)(=O)c2ccccc2)nc2ccccc12`?
CBX7 AlphaScr: 1.1

Results for COc1ccc(CNc2nc(SCC(=O)Nc3cc(C)[nH]n3)nc3ccccc23)cc1 ?
CBX7 AlphaScr: 0.37*

How did N#Cc1nc(COc2ccc(Cl)cc2)oc1N1CCOCC1 do in these assays?
CBX7 AlphaScr: 1.2

What do the screens show for `Cc1cc2ncn(CC(O)COC3CCCCC3)c2cc1C` (stereo not given)?
CBX7 AlphaScr: 0.044*

What do the screens show for `Fc1ccccc1-c1nc(-c2ccccc2)c(-c2ccc(Sc3ccccc3)cc2)[nH]1`?
CBX7 AlphaScr: 0.69

Results for O=C(CCc1nc2sc3c(c2c(=O)[nH]1)CCCC3)NCc1ccccn1 ?
CBX7 AlphaScr: 0.34*

What do the screens show for `CCc1nc2sc(C(=O)c3ccccc3)c(N)c2cc1C`?
CBX7 AlphaScr: 1.1

How did Cc1ccccc1Nc1c(-c2ccccc2)nc2cccc(C)n12 do in these assays?
CBX7 AlphaScr: 1

How did Cc1ccc(C)c(NC(=O)CSc2nccn2-c2cccc(Cl)c2)c1 do in these assays?
CBX7 AlphaScr: 0.93

Results for COc1ccc(N2CCN(c3oc(COc4ccccc4OC)nc3C#N)CC2)cc1 ?
CBX7 AlphaScr: 0.55

What do the screens show for `Cc1cc(N2CCOCC2)nc2ccc(NC(=O)CCC(=O)N3CCCCCC3)cc12`?
CBX7 AlphaScr: 0.97

What do the screens show for `COc1c(-c2cc(-c3ccccc3)n[nH]2)c(O)c(OC)c2occc12`?
CBX7 AlphaScr: 0.65

Results for Cc1nc(C)c(-c2csc(Nc3ccc(C(=O)O)cc3)n2)s1 ?
CBX7 AlphaScr: 0.88

What do the screens show for `COc1ccc2c(-c3ccccc3)cc(NCCCN(C)C)nc2c1`?
CBX7 AlphaScr: 1.2

What do the screens show for `Cc1ccc([N+](=O)[O-])cc1-c1[nH]c(-c2ccccc2F)nc1-c1ccccc1`?
CBX7 AlphaScr: 0.47*

Results for CCCCNC(=O)Cn1nc(-c2ccc(Cl)cc2)ccc1=O ?
CBX7 AlphaScr: 1

How did Fc1ccc(-c2[nH]c(-c3c[nH]c4ccccc34)nc2-c2ccccc2)cc1 do in these assays?
CBX7 AlphaScr: 0.42*

What do the screens show for `O=c1[nH]c2ccc(NCc3ccc(OCc4ccc(Cl)cc4)cc3)cc2[nH]1`?
CBX7 AlphaScr: 0.86

Results for Cc1ccc(NC(=O)c2cnc(Nc3nc4ccccc4s3)nc2C)cc1 ?
CBX7 AlphaScr: 1

What do the screens show for `CCOc1ccc2nc(N3CCCC(C(=O)N4CCN(c5cccc(C)c5)C(C)C4)C3)sc2c1` (stereo not given)?
CBX7 AlphaScr: 0.49*

What do the screens show for `N#Cc1nc(COc2ccc(Cl)cc2)oc1N1CCCCC1`?
CBX7 AlphaScr: 0.76

Results for Cc1ccc(OCc2nc(C#N)c(N3CCC(C(N)=O)CC3)o2)cc1 ?
CBX7 AlphaScr: 0.88

What do the screens show for `Cc1nnc(NC(=O)c2ccc(S(=O)(=O)N(C)Cc3ccccc3)cc2)o1`?
CBX7 AlphaScr: 0.0081*

How did COc1ccc(-c2cc3c(n2-c2ccccc2)CC(C)(C)CC3=O)cc1 do in these assays?
CBX7 AlphaScr: 0.79

Results for O=C1CCc2cc(S(=O)(=O)N3CCCC3C(=O)O)ccc2N1 (stereo not given) ?
CBX7 AlphaScr: 0.97

Results for CCOc1ccc(N(CC)C(=O)Cc2c(C(=O)O)[nH]c3ccccc23)cc1 ?
CBX7 AlphaScr: 1

How did O=C(Nc1nnc(-c2ccccc2Cl)o1)c1ccc(S(=O)(=O)N2CCCC2)cc1 do in these assays?
CBX7 AlphaScr: 0.89

Results for O=C(c1ccc2nc(-c3ccco3)c(-c3ccco3)nc2c1)N1CCc2ccccc2C1 ?
CBX7 AlphaScr: 0.015*

How did CC(C)CCNC(=O)c1cc(-c2ccccn2)nc2ccc(S(=O)(=O)N3CCC(C)CC3)cc12 do in these assays?
CBX7 AlphaScr: 0.96

What do the screens show for `Cc1ccc(S(=O)(=O)c2nc(-c3ccc(Cl)cc3Cl)oc2N2CCCCC2)cc1`?
CBX7 AlphaScr: 0.74

Results for O=c1cc(Cc2nnc(SCc3cccc(F)c3)n2-c2ccc(Cl)cc2)[nH]c(=O)[nH]1 ?
CBX7 AlphaScr: 1.1

Results for Oc1ccc(-c2nc(-c3ccc(F)cc3)c(-c3ccc(F)cc3)[nH]2)cc1 ?
CBX7 AlphaScr: 1.2

How did Fc1cccc(CSc2ncnc3ccccc23)c1 do in these assays?
CBX7 AlphaScr: 1.1

What do the screens show for `COc1ccc(N2CCN(c3oc(COc4ccc(Cl)cc4)nc3C#N)CC2)cc1`?
CBX7 AlphaScr: 0.56

How did NC(=O)c1oc2ccccc2c1NC(=O)c1ccc(S(=O)(=O)N2CCCCC2)cc1 do in these assays?
CBX7 AlphaScr: 1

Bioassay records as filed in PubChem BioAssay.
